Data on 38 molecules can be found in the supplement of paper PMC12024424.

The structures appear in SMILES notation. Structures can show the parent of a compound that is named as a salt.

For the test, the system named is Staphylococcus aureus Sa2 (MRSA, cystic fibrosis isolate). Description: growth reduction vs untreated control (viable cell count); higher = stronger antibacterial activity; extreme values may be limits of the assay. The note with it: 0.1 mM; 24 h. As to the method:
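Single-dose screen of the MedChem Express Drug Repurposing Library (0.1 mM, 1% DMSO) against planktonic MRSA S. aureus Sa2 (CF isolate) in TSB in 96-well plates, 37 °C aerobic, 24 h. Assays were run in triplicate and repeated twice.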
The molecule `COc1cccc2c1C(=O)c1c(O)c3c(c(O)c1C2=O)C[C@@](O)(C(=O)CO)C[C@@H]3O[C@H]1C[C@H](N)[C@@H](O)[C@H](C)O1` [Epirubicin (hydrochloride)] displayed a growth reduction of 100%. The result for `CCCCN(CCCC)C(=O)CN1C[C@H](c2ccc3c(c2)OCO3)[C@@H](C(=O)O)[C@@H]1c1ccc(OC)cc1` [Atrasentan (hydrochloride)] reads 98%; that for `OC1(c2ccc(Cl)c(C(F)(F)F)c2)CCN(CCCC(c2ccc(F)cc2)c2ccc(F)cc2)CC1` [Penfluridol], 100%. Then `OCCN1CCN(CCCN2c3ccccc3Sc3ccc(Cl)cc32)CC1` [Perphenazine], with 100%. `Cn1cnc([N+](=O)[O-])c1C[N+](C)(C)C/C=C/C(=O)Nc1cc2c(Nc3ccc(Cl)c(Br)c3)ncnc2cn1` [Tarloxotinib (bromide)] registered a growth reduction of 100%. As for `O=C(O)c1ccc2nc(-c3cc(Cl)cc(Cl)c3)oc2c1` [Tafamidis meglumine], the growth reduction turned out to be 98%.

Molecule `CC(C)/N=c1\cc2n(-c3ccc(Cl)cc3)c3ccccc3nc-2cc1Nc1ccc(Cl)cc1` [Clofazimine] registered a growth reduction of 100%.

With `COc1cccc2c1C(=O)c1c(O)c3c(c(O)c1C2=O)C[C@@](O)(C(=O)CO)C[C@@H]3O[C@H]1C[C@H](N)[C@H](O)[C@H](C)O1` [Doxorubicin (hydrochloride)], the growth reduction came to 100%. The result for `NC(N)=NC(=O)c1nc(Cl)c(N2CCCCCC2)nc1N` [5-(N,N-Hexamethylene)-amiloride] reads 100%.

`C[C@]1(O)C[C@@H](c2nc(-c3ccc4ccc(-c5ccccc5)nc4c3)c3c(N)nccn32)C1` [Linsitinib] showed a growth reduction of 100%. Then `CC(C)Nc1nc2cc(Cl)c(Cl)cc2n1[C@H]1O[C@@H](CO)[C@H](O)[C@@H]1O` [Maribavir], with 94%. Then `Cc1ccc(C#Cc2ccc(S(=O)(=O)N[C@H](Cc3c[nH]c4ccccc34)C(=O)O)s2)cc1`, with 100%; and `Cc1ccc(Cl)c(Nc2ccccc2C(=O)O)c1Cl` [Meclofenamate (sodium)], with 99%.

With `Cc1cc([C@H](C)Nc2nccc(N3C(=O)OC[C@@H]3[C@@H](C)F)n2)ncc1-c1ccnc(C(F)(F)F)c1`, the growth reduction came to 97%. Then `O=C(NC1CCN(CCCCC2(C(=O)NCC(F)(F)F)c3ccccc3-c3ccccc32)CC1)c1ccccc1-c1ccc(C(F)(F)F)cc1` [Lomitapide], with 100%; and `O=C(c1ccc(F)c(F)c1Nc1ccc(I)cc1F)N1CC(O)([C@@H]2CCCCN2)C1` [Cobimetinib], with 100%. Then `C=CCc1ccc(O)c(-c2cc(CC=C)ccc2O)c1` [Magnolol], with 100%; and `CCCCN(CCCC)CCC(O)c1cc2c(Cl)cc(Cl)cc2c2cc(C(F)(F)F)ccc12` (stereo not drawn) [Halofantrine hydrochloride], with 94%; and `CC(C)(C)[C@@H]1NC(=O)O[C@@H]2CCC[C@H]2OC/C=C/C(F)(F)c2nc3ccccc3nc2O[C@@H]2C[C@@H](C(=O)N[C@]3(C(=O)NS(=O)(=O)C4(C)CC4)C[C@H]3C(F)F)N(C2)C1=O` [Glecaprevir], with 100%. Regarding `C=C1CC[C@H](O)C/C1=C/C=C1\CCC[C@]2(C)[C@@H]([C@H](C)/C=C/[C@H](C)C(C)C)CC[C@@H]12` [Vitamin D2], the growth reduction is 100%. Then `COc1cc([C@H]2C(C#N)=C(N)Oc3c2ccc(N)c3N)cc(Br)c1OC` [Crolibulin], with 100%; and `CC(C)C[C@@H](C(=O)N[C@H](C(=O)OC1CCCC1)c1ccccc1)[C@H](O)C(=O)NO` [Tosedostat], with 100%. The molecule `Cc1c(Cl)c(C)[n+]([O-])c(Cl)c1-c1noc(-c2cc(O)c(O)c([N+](=O)[O-])c2)n1` [Opicapone] returned a growth reduction of 100%. Take `CC1CS(=O)(=O)CCN1/N=C/c1ccc([N+](=O)[O-])o1` (stereo not drawn) [Nifurtimox]: the growth reduction was 100%. Then `CC[C@H]1[C@@H](O)[C@@H]2[C@H](CC[C@]3(C)[C@@H]([C@H](C)CCC(=O)O)CC[C@@H]23)[C@@]2(C)CC[C@@H](O)C[C@@H]12` [Obeticholic acid], with 98%; and `CC(C)N(CCCCOCC(=O)NS(C)(=O)=O)c1cnc(-c2ccccc2)c(-c2ccccc2)n1` [Selexipag], with 100%. The result for `Cc1cc2c(cc1CC(=O)c1sccc1S(=O)(=O)Nc1onc(C)c1Cl)OCO2` [Sitaxsentan (sodium)] reads 90%; that for `OCCN1CCN(CC/C=C2/c3ccccc3Sc3ccc(C(F)(F)F)cc32)CC1` [Flupentixol dihydrochloride], 100%; that for `O=C(O)c1cc(-c2ccc(F)cc2F)ccc1O` [Diflunisal], 98%. As to `Clc1ccc(CO/N=C(\Cn2ccnc2)c2ccc(Cl)cc2Cl)c(Cl)c1` [Oxiconazole nitrate], the growth reduction amounted to 100%.

`CC/C(=C(\c1ccccc1)c1ccc(OCCN(C)C)cc1)c1ccccc1` [Tamoxifen] registered a growth reduction of 100%. Then `NC(=O)c1cccc2cn(-c3ccc([C@@H]4CCCNC4)cc3)nc12` [Niraparib (tosylate)], with 99%; and `CN1CCCC(CC2c3ccccc3Sc3ccccc32)C1` (stereo not drawn) [Metixene hydrochloride hydrate], with 100%. Then `Cc1ccc(-n2[nH]c(C)c(N=Nc3cccc(-c4cccc(C(=O)O)c4)c3O)c2=O)cc1C` [Eltrombopag (Olamine)], with 100%. Then `C=CC(=O)N1CC[C@@H](Oc2nc(Nc3ccc(N4CCC(N5CCN(C)CC5)CC4)cc3)c(C(N)=O)nc2CC)C1` [Naquotinib (mesylate)], with 100%. `COc1cc(C)c2c(Oc3cccc(C(F)(F)F)c3)c(OC)cc(NC(C)CCCN)c2n1` (stereo not drawn) [Tafenoquine (Succinate)] registered a growth reduction of 100%.

On to `Cc1c(C)c2c(c(C)c1O)CCC(C)(COc1ccc(CC3SC(=O)NC3=O)cc1)O2` (stereo not drawn) [Troglitazone], for which the growth reduction worked out at 100%. The result for `CCN(CC)CCOc1ccc(/C(=C(/Cl)c2ccccc2)c2ccccc2)cc1` [Enclomiphene (citrate)] reads 100%.
